The campaign covered roughly 2,000 compounds. Fewer than 10 were called active.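 The calls were made as follows: active = growth inhibition of at least 75% in every replicate, which also brings the mean inhibition to 75% or more; inconclusive = mean inhibition 75% or more but some replicate under 75%; inactive = the rest.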 Not all results are given here.
Test: growth inhibition of PfHsp90-dependent yeast, primary screen, antimalarial PfHsp90 inhibitor project, S. cerevisiae, BacTiter-Glo luminescence (AID 504594);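 also: 0% = DMSO neutral control wells and 100% = 20 µM radicicol control wells; higher value means stronger growth inhibition because the sign is flipped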
Details: S. cerevisiae expressing PfHsp90, BacTiter-Glo growth, 48 h; at 9.4 µM; active compounds read high

Growth inhibition, inactive:
CC1(C)Cc2ccccc2C(C(Cc2ccccc2)C(N)=O)=N1 (stereo not drawn) -4.58%
CC(C)N(C(=O)Cc1ccccc1[N+](=O)[O-])C(C)C 4.35%
O=c1c2ccccc2nc2n1CCCN2 6.84%
Cc1ccc(P(=O)(CSC(=N)N)c2ccc(C)cc2)cc1 -1.66%
COc1ccccc1C(=O)N=C1NC(=O)CC2C(=O)NCCN12 (stereo not drawn) 2.95%
O=C1OC(=O)C2C1[C@@H]1CC[C@H]2O1 (stereo partly drawn) -14%
CC(=O)N1CCN(c2ccc(NC(=O)/C=C/c3ccccc3)cc2)CC1 10.6%
Cc1ccc2c(c1)C1OCCC1C1N2C(=O)C2C(C(=O)O)C3C=CC21O3 (stereo not drawn) -2.86%
COc1ccc(OC)c(-c2oc3ccccc3c(=O)c2O)c1 -8.17%
O=C(O)c1ccc(OCCn2ccnc2)cc1 -4.4%
C[C@H](NC(=O)C1(c2ccccc2)CCN(C(=O)[C@H]2CSCN2C(=O)OC(C)(C)C)CC1)C(=O)O -9.59%
Cc1nc(N)sc1C(=O)N/N=C/c1ccco1 -1.68%
CC(C)(C)OC(=O)COc1cc(OCC(=O)OC(C)(C)C)c2c(=O)cc(-c3ccccc3)oc2c1 -8.59%
O=C(NCCc1nc2ccccc2[nH]1)c1cccc(Br)c1 2.71%
Cc1cc(=O)oc2cc(OC(C)C(=O)NCC3CCCO3)ccc12 (stereo not drawn) -2.4%
CC(C)CCNC(=O)[C@H](CC(C)C)NC(=O)[C@H]1O[C@@H]1C(=O)O -0.406%
O=c1ccc2c(o1)/C(=C/C=C(Cl)Cl)CCC2 -2.29%
COc1cccc(C2CC(=O)C3=C(C2)Nc2ccccc2N(C(=O)CCC(=O)O)C3c2ccc(F)cc2)c1 (stereo not drawn) 3.39%
O=C(O)c1ccccc1C(=O)OCCCCOC(=O)c1ccccc1C(=O)O -3.9%
Cc1ccc2nc(N=C(N)N)nc(C)c2c1 -4.91%
COC(=O)c1cc(-c2ccc(OC)c(OC)c2)on1 -8.12%
CC(=O)c1c(C)[nH]c(C(=O)OCc2ccccc2)c1C -16%
O=CNC1CCCc2c1[nH]c1ccc(Cl)cc21 (stereo not drawn) -7.59%
CC1(C)CC(=O)c2cnc(NC(=O)C3CCCC3)nc2C1 0.802%
O=C(CN1CCN(Cc2ccccc2)CC1)N1CCCc2c1c(=O)oc1ccc(O)cc21 -7.45%
CC(=O)C1=C(O)C(=O)OC1c1ccc(C)cc1 (stereo not drawn) 14.7%
COc1ccc(CCNC(=O)CC(c2ccccc2)c2cccc(C)c2O)cc1OC (stereo not drawn) -1.09%
O=C(NCc1ccco1)/C(=C\C=C\c1ccccc1)NC(=O)c1ccccc1Br -0.463%
CC(=O)N1CCn2c3c(c4cc(C)ccc42)CCCC31 (stereo not drawn) -11.1%
Cc1cccc2c1CC(C)(C)N/C2=C\C(N)=O 1.18%
Cc1ccccc1-c1nn(-c2ccc(F)cc2F)cc1CNCCN(C)C -12.6%
CC(C)Cc1ccc(C(C)C(=O)Nc2ccc(O)cc2)cc1 (stereo not drawn) -4.11%
COc1cccc(N2C(=O)[C@H]3C(C(=O)c4cnccn4)=NN[C@H]3C2=O)c1 -1.02%
O=C1Nc2ccc3sc4ccccc4c3c2C1=O -1.28%
COC(=O)c1cc(OC)c(OC)cc1NC(=O)CN1C(=O)c2ccccc2C1=O -14.3%
Cc1[nH]c2ccccc2c1C(=O)C(=O)NCc1ccco1 5.84%
CCc1nc2ccccc2n1Cc1ccc(OC)c(OC)c1 2.55%
COC(=O)[C@@H](N)CS -1.65%
CC(=O)N1N=C(c2cccs2)CC1c1ccc(C)o1 (stereo not drawn) 15.9%
CN(C)CCOc1ccc(Cl)cc1C(C)(C)C -0.977%
O=C1c2ccccc2C(=O)N1/N=C/c1ccc(Oc2ccc([N+](=O)[O-])cn2)cc1 4.52%
COc1cc(CNc2ccc(C)c(C)c2)cc(OC)c1OC 13.4%
CC(C)CN1CCN(Cc2ccc3ncccc3c2)CC1CCO (stereo not drawn) -15.2%
CC12CC(c3ccccc3O1)C(C(=O)N1CCOCC1)C(=O)N2 (stereo not drawn) -11.3%
Cn1c(=O)[nH]c2nnc(-c3ccc(Cl)c(Cl)c3)nc2c1=O 1.34%
COc1c2occc2c(OC)c2c(=O)cc(C(F)(F)C(F)(F)F)oc12 -5.37%
Oc1ccc(COCc2ccccc2)c2cccnc12 -6.18%
CN(Cc1c(C(=O)N(C)Cc2ccccc2)nc2ccccn12)CC1Cc2ccccc2O1 (stereo not drawn) 11.4%
CC(=O)Oc1ccc(C2OC(=O)c3ccccc3N2C(C)=O)cc1 (stereo not drawn) -6.47%
CC1(c2ccccc2)CC(C)(C)N2C(=O)C(=O)c3cccc1c32 (stereo not drawn) -3.23%
Cc1ccc(Nc2ncccc2C(=O)O)cc1C -4.41%
Cc1ccccc1OCC(O)CN1CCN(C)CC1 (stereo not drawn) 2.9%
CC(C)(C)C(=O)NCCCNc1ccc([N+](=O)[O-])cc1 4.14%
CCN1CCN(C(=S)c2ccc(OC)cc2)CC1 -1.26%
Cc1ccsc1C1NC(=O)c2ccccc2N1 (stereo not drawn) -12.4%
Cc1ccc2c(CN3CCN(Cc4ccc5c(c4)OCO5)CC3)cc(=O)oc2c1C 0.516%
Cc1ccc(C2CC(c3cccs3)=NN2C(=O)c2ccco2)o1 (stereo not drawn) 6.03%
COc1cccc(CC(=O)NCC2COc3ccccc3O2)c1OC (stereo not drawn) 12.9%
COc1ccc2[nH]c(=O)c(CNC3CCCCC3)cc2c1 -29%
O=C(NCCNc1ccc(Cl)cc1[N+](=O)[O-])c1cccnc1 1.09%
O[C@H]1COC2C1OC[C@@H]2O (stereo partly drawn) -2.02%
Clc1ccc2c(c1)[C@H]1OCC[C@H]1[C@@H](c1ccco1)N2 1.42%
CCOC(=O)n1c(=O)oc2ccccc21 -13.3%

Source: PubChem BioAssay AID504594 (Broad Institute, 2011)
